GLP-1R agonist = agonists of human GLP-1 receptor. Potency, µM (highest dose often 45.6 µM), for the others: at the top dose activation, usual class: activators. AID 624172. HEK293 GLP-1R CRE-luciferase, luminescence, 4-6 h; cells express a hypersensitive GLP-1R form. actives 0.007% (n = 380,000); also: % of control where 0% means no effect
Target sequence (P43220 whole entry, looked up): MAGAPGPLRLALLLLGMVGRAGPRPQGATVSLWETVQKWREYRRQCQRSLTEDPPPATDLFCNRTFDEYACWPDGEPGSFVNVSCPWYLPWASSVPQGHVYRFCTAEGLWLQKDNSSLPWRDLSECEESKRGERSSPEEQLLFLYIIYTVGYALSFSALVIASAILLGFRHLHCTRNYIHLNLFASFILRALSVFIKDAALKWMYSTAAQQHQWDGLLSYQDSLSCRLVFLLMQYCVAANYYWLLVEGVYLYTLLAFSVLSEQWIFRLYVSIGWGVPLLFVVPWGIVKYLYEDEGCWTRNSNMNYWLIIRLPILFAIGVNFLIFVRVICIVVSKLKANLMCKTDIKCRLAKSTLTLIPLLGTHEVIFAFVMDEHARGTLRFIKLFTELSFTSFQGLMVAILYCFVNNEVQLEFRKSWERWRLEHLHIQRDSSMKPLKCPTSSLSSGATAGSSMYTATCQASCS
GLS inhibitor = blocks human kidney-isoform glutaminase activity; O94925; GLS enzymatic activity, qHTS titration; Potency, µM (highest dose often 45.5 µM), without a hit: at the highest dose activity change, negative = inhibition, usual class: inhibitors; actives 0.21% (n = 410,000); also: % is scaled to controls: 0 for no effect and ±100 for the full control effect
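Compounds were pin-transferred onto hKGA, after which L-glutamine (1 mM solution) and a detection mix of glutamate oxidase, HRP and Amplex Red were added. Initial and 30 min RT fluorescence reads were collected.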
PTHR1 agonist = PTHR1 (human) receptor agonism; Q03431; HEK293 GP2 PTHR1 cells, GloSensor cAMP luminescence, 1 h; Potency, µM (titrated, usually from 115 µM), without a hit: at the top dose activation, hits mostly activators; actives 0.075% (n = 410,000); also: nearly all actives have a fitted effect of over 55% in size
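HEK-293-derived GP2 cells expressing PTHR1 and a GloSensor cAMP reporter, 3,000/well, plated overnight, given luciferin plus IBMX (each 0.5 mM as added) for 1 h at 37 °C, then compound for 1 h at 37 °C. Luminescence was read after 15 min at room temperature.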
12-LOX inh = ALOX12 (human) lipoxygenase inhibition. actives 1.1% (n = 580,000). AID 1671190. purified 12hLO, xylenol orange hydroperoxide absorbance. Potency, µM (top dose mostly 108 µM), for the others: top-dose activity change, negative = inhibition, most hits filed as inhibitors; also: % is scaled to controls: 0 for no effect and ±100 for the full control effect
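Purified human 12hLO (150 nM final) in 25 mM Hepes, 0.01% Triton X-100, pH 7.0 was preincubated 15 min at room temperature with compound. Then 40 uM arachidonic acid was added, 30 min. Hydroperoxide was read by Fe-XO absorbance ratio 573/405 nm.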
GLP-1R inv ag = acts as inverse agonist at human GLP-1 receptor. P43220. Potency, µM (titrated, usually from 38.3 µM), without a hit: at the highest dose activity change, negative = inhibition, usual class: inhibitors. HEK293 GLP-1R CRE-luciferase, luminescence, 24 h; GLP-1R form is constitutively active. actives 1.6% (n = 410,000); also: % is scaled to controls: 0 for no effect and ±100 for the full control effect; nearly all actives have a fitted effect of over 55% in size
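HEK293 cells stably co-expressing a cAMP-responsive luciferase reporter and constitutively active GLP-1R were seeded, incubated 12 h, then exposed to compounds for 24 h at 37 C. Luminescence was read 12 min after detection reagent; inverse agonists lower signal.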
Glioma ERSR ind = inducers of ER stress response in human glioma cells | actives 0.02% (n = 420,000) | Potency, µM, without a hit: top-dose activation, usual class: activators | U87-MG GRP78 promoter luciferase reporter, 16 h; also: series mostly up to about 76 µM; % of control where 0% means no effect; nearly all actives have a fitted effect of over 35% in size
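Stably transfected U87-MG human glioma cells carrying a GRP78-based luminescent sensor were seeded at 1000 cells/well, pin-dosed with compounds and incubated 16 h. Luciferase reagent was then added, and end-point luminescence was read after 10 min at room temperature.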
* hit, by the source's call; i = inactive; u = inconclusive; x = not tested or not shown; [ ] = remark or other dose. Shown are actives, neighbours in structure and some others; about 2.3% of the full set was active somewhere. Calls follow the shape of the dose curve; as a rule, active = well fitted curve in the direction sought with a large enough effect; inconclusive = small, poorly fitted or top-dose-only effect, or another doubt; inactive = no such curve, though single readings can be large; an effect the other way counts as inactive or inconclusive. Potency is read from the fitted curve at half-maximal effect.

SMILES	GLP-1R agonist	GLS inhibitor	PTHR1 agonist	12-LOX inh	GLP-1R inv ag	Glioma ERSR ind
COc1ccc(OC)c(/C=N\NC(=O)CC(=O)NCCc2ccccc2)c1	-1%	5%	-11%	-6%	3%	0%
Cc1ccc2c(CN3CCN(C(=O)c4ccc(C)c(F)c4)CC3)cc(=O)oc2c1	x	x	x	-4%	x	x
O=C(Nc1ccc(/C=C/c2nc3ccccc3o2)cc1)c1cccc(C(F)(F)F)c1	-1%	7%	-10%[57.5 µM]	1%	3.2µM*	12%
CCC(=O)N1CCN(c2nc(CC)nc3sc4c(c23)CCCC4)CC1	21%	-2%	i	0%	u	-4%
CCOc1ccccc1C(=O)Nc1cc(Cl)ccc1O	0%	-15%	-42%	u	7.1µM*	1%
COc1ccccc1C(=O)N1CCC2(CC1)NC(=O)N(c1cccc(F)c1)N2	x	x	x	2.5µM*	x	x
O=C(Nc1ccccc1F)c1cc(-c2ccco2)nc2ccccc12	1%	98%	i	u	-5%	-3%
O=C(COC(=O)CC(c1ccccc1)c1ccccc1)NCc1ccc(Cl)cc1	-5%	-1%	-26%	-12%	11µM*	-4%
O=C(NNC(=O)c1cc(-c2ccco2)nc2ccccc12)c1ccccc1	10%	-6%	i	u	48%	4%
CC(C)C1Nc2ccc(C(=O)O)cc2C2C=CCC21 (stereo unspecified)	-15%	219%	i	u	-5%[0.307 µM]	-4%
Cc1ccc(NC(=O)c2cc3ccccc3o2)cc1Cl	7%	-14%	-32%	8%	13µM*	3%
CCn1c2ccccc2c2cc(N)ccc21	-9%	7%	-16%[57.5 µM]	u	u	-5%
CN1CCN(C(=O)CN2CCN(C(C(=O)O)c3cn(C)c4cc(C(=O)O)ccc34)CC2)CC1 (stereo unspecified)	x	x	x	-2%	x	x
CC(Cc1cccs1)NC(=O)Nc1cccc(Cl)c1 (stereo unspecified)	2%	5%	-37%	-19%	11µM*	-2%
C=CCOC(=O)C(=O)/C=C/c1ccc2c(c1)Cc1ccccc1-2	1%	-9%	-18%	14µM*	3%	-3%
CC(=O)c1cccc(NC(=S)NC(=O)c2ccc(Cl)cc2)c1	-4%	9%	-15%	-26%	3%	1%
COc1ccc(C(=O)NC(=S)N(Cc2ccccc2)Cc2ccccc2)cc1	2%	0%	i	35µM*	u	-1%
c1ccc(N2CCN(CCNCC3CNc4ccnn4C3)CC2)cc1 (stereo unspecified)	x	x	x	15%	x	x
COc1ccc(OCCSc2nnc(CCNC(=O)c3ccc(Cl)c(Cl)c3)n2C)cc1	12%	-5%	i	20%	10µM*	-1%
NC(N)=N/N=C/c1ccc(OCc2ccccc2Cl)cc1	-23%	3%	19%[57.5 µM]	u	11µM*	1%
CC1CCN(C(CNC(=O)c2ccccc2SC(F)F)c2cccs2)CC1 (stereo unspecified)	x	x	x	32µM*	x	x
COc1ccc(CNc2nc3ccccc3n2CCN2CCCCC2)cc1	14%	69%	-26%	u	10µM*	-3%
CCN(CC)C(=O)C1CCN(Cc2cccc(OCc3ccccc3)c2)CC1	4%	-2%	i	u	u	-1%
Cc1ccccc1NS(=O)(=O)c1ccc(C(=O)NCC(c2ccco2)N2CCCCC2)cc1 (stereo unspecified)	-9%	-3%	-31%	-9%	10µM*	-4%
Cc1cc(C(=O)NCC(=O)N2CCCCCNC(=O)CC2c2ccccc2)nn1C (stereo unspecified)	x	x	x	17%	x	x
SMILES	GLP-1R agonist	GLS inhibitor	PTHR1 agonist	12-LOX inh	GLP-1R inv ag	Glioma ERSR ind
COc1ccc(N(C(=O)c2ccco2)S(=O)(=O)c2ccc3c(c2)oc(=O)n3C)cc1	x	x	x	-22%	x	x
CCOC(=O)c1nc(NCc2ccc(F)cc2)c2ccccc2n1	x	x	x	10%	x	x
COc1ccc(Cl)cc1NC(=O)CN(C)CC(=O)Nc1c(C)n(C)n(-c2ccccc2)c1=O	0%	8%	i	34%	10µM*	-3%
CC(C)c1ccc(NC(=S)NN(c2ccccc2)c2ccccc2)cc1	-1%	17%	-25%	40µM*	5.6µM*	-4%
CCNS(=O)(=O)c1ccc(NC(=O)c2ccccc2OCC)cc1	14%	-3%	i	u	70%	-3%
O=C(NC(NC(=S)Nc1ccc(Cl)c(Cl)c1)C(Cl)(Cl)Cl)c1ccco1 (stereo unspecified)	-37%	-1%	i	2.8µM*	3.5µM*	-2%
CCCNC(=O)c1ccc2c(c1)NC(=O)CS2	x	x	x	-58%	x	x
CCCCC1Cc2[nH]c(=S)[nH]c(=O)c2C(c2cccc3ccccc23)O1 (stereo unspecified)	1%	-2%	-13%	13µM*	7%	x
COc1ccc(C(=O)NCC(=O)OCc2ncc(-c3ccccc3)o2)cc1	x	x	x	-2%	x	x
COc1ccc(C2=CC(c3c(F)cccc3Cl)n3nnnc3N2)cc1 (stereo unspecified)	x	x	x	40µM*	x	x
CC(=O)Oc1ccc(C(=O)Nc2ccccc2C(=O)Nc2ccc(C(=O)O)cc2)cc1	-7%	4%	-48%	4.5µM*	10%	-1%
Cc1ncc(-c2ccc(C)c(S(=O)(=O)Nc3cccc(Cl)c3C)c2)o1	x	x	x	-24%	x	x
Clc1ccc(-c2csc3ncnc(NCCN4CCOCC4)c23)cc1	3%	18%	-8%	-3%	3.2µM*	-7%
CCOc1cc(C2C(C(=O)c3ccc(C)o3)=C(O)C(=O)N2CCc2ccccc2)ccc1O (stereo unspecified)	5%	46%	-8%	8.9µM*	u	-3%
NS(=O)(=O)c1ccc(NC(=S)N2CCN(c3ccc(Cl)c(Cl)c3)CC2)cc1	-11%	-6%	-83%	-18%	-25%	-8%
C#CCN1CCC(C(=O)NCCNC(=O)C2CC2)CC1	x	x	x	-37%	x	x
O=c1c2ccccc2sn1-c1ccccc1F	-5%	7.9µM*	-32%	u	14µM*	-10%
CC(NC(=O)CSc1nnc(N2CCOCC2)n1-c1ccccc1)c1cc2ccccc2o1 (stereo unspecified)	x	x	x	21%	x	x
COc1ccc(S(=O)(=O)N2CCN(Cc3ccco3)CC2)cc1	3%	0%	i	2.5µM*	0%	-7%
CC(=O)Nc1nc2ccc(CC(=O)N3CCN(c4ccccc4F)CC3)cc2s1	x	x	x	21%	x	x
CCOc1cccc(C(=O)NNC(=O)C2C3CCC(C3)C2C(=O)O)c1 (stereo unspecified)	x	x	x	4%	x	x
COc1cccc(C2CC(=O)N3CN(C4CCCCC4)CSC3=C2C#N)c1 (stereo unspecified)	x	24%	i	13µM*	-2%	-1%
CCS(=O)(=O)Nc1ccc(C2=NN(C(C)=O)C(c3ccco3)C2)cc1 (stereo unspecified)	x	x	x	-18%	x	x
CCc1cc2c(N3CCCCC3)ncnc2s1	10%	-3%	-89%[57.5 µM]	28µM*	-32%	-4%

Bioassay records as filed in PubChem BioAssay.
